Compound activity (PubChem BioAssay)
Compounds with a hit are over-represented: about 1.6% of the library has one in this group of screens.
KCNQ2 pot – potentiators of rat KCNQ2 potassium channel; CHO-K1 KCNQ2, FluxOR thallium flux fluorescence; active compounds read high; AID 2239; B-score at 10 µM; 310,000 tested, 0.54% active; O88943;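 active means fluorescence ratio B-score at least 3 SD of library B-scores, with initial fluorescence B-score within 3 of them, cut at about 5.3 in these data; same plate scores as AID 2156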;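 further: B-score of peak minus minimum over baseline fluorescence ratio after K+ and Tl+ stimulus; positive B-score means potentiation of KCNQ2 with more thallium influx and brighter signal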
KCNQ2 block – KCNQ2 (rat) channel inhibition. B-score at 10 µM. O88943. CHO-K1 KCNQ2, FluxOR thallium flux, 20 min; active compounds read low. 310,000 tested, 1.1% active;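 active means fluorescence ratio B-score at most minus 3 library SDs, with starting brightness B-score within 2 library SDs, cut at about -5.5 in these data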
KCNQ2 inh conf – confirmation of rat KCNQ2 potassium channel inhibitors | KCNQ2-expressing cells, thallium flux, inhibition; active compounds read low | 1,000 tested, 57% active | AID 493025 | shares compounds with KCNQ2 block | activity change, negative = inhibition, % at 10 µM
KCNQ1 spec – human KCNQ1 activity in KCNQ2 inhibitor specificity screen | shares compounds with KCNQ2 block | KCNQ1-expressing cells, FluxOR thallium flux fluorescence; active compounds read low | activity change, negative = inhibition, % at 10 µM | 1,000 tested, 15% active | AID 493026;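 active means activity change at least 3 SD of negative controls below their mean in both duplicate wells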;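 further: CHO cells stably transfected with KCNQ1 and depolarized by potassium stimulus; peak minus minimum fluorescence over baseline after thallium addition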
CHO parental ctr – KCNQ2 inhibitor counter-screen hit in parental CHO cells; shares compounds with KCNQ2 block; thallium flux counter-screen; active compounds read low; activity change, % at 10 µM; 1,000 tested, 14% active; AID 493029
KCNQ2 inh confirm – confirmation of rat KCNQ2 potassium channel inhibitors; 550 tested, 49% active; calls only at 10 µM; KCNQ2-expressing cells, automated patch clamp current; AID 588531; shares compounds with KCNQ2 block
Of the large screens only hits and unclear results are named; the others gave an inactive call (follow-up assays come after a bar, where shown). Unless noted, how the calls were made is not given here.

Cc1cc(C)c(S(=O)(=O)NCc2ccc3c(c2)OCO3)cc1C	none (no result: KCNQ2 pot)
COc1ccc(-c2cc(C(=O)N3CCCC3)c3ccccc3n2)cc1OC	none
COc1ccc(C(=O)NCc2cccnc2)cc1S(=O)(=O)N1CCCc2ccccc21	none (no result: KCNQ2 pot)
CCCCCOC(=O)CC(C(=O)OCCCCC)N1CCCCC1 (configuration not stated)	KCNQ2 block -9.2 | KCNQ2 inh conf -34% | KCNQ1 spec -32% | CHO parental ctr -30% | KCNQ2 inh confirm inactive
O=C(NC1c2ccccc2-c2ccccc21)N1CCOCC1	KCNQ2 block -6.95 | KCNQ2 inh conf -28.5% | KCNQ1 spec inactive | CHO parental ctr inactive | KCNQ2 inh confirm active
COc1ccc(C(=O)Nc2cc3c(cc2C#N)OCO3)cc1S(=O)(=O)NCc1ccco1	none
COc1ccc(-c2cn[nH]c2C)cc1	none (no result: KCNQ2 pot)
CCC(=O)N(Cc1cc(=O)[nH]c2ccccc12)c1ccccc1OC	none (no result: KCNQ2 pot)
CCCNC(=O)N1CCN(S(C)(=O)=O)CC1	none
CC(C)=CC(=O)OCC(=O)NC1CCCc2ccccc21 (configuration not stated)	KCNQ2 block -6.7 | KCNQ2 inh conf inactive | KCNQ1 spec inactive | CHO parental ctr inactive
COc1ccc(C(=O)CC(Nc2ccc([N+](=O)[O-])cc2)c2ccc(OC)cc2)cc1 (configuration not stated)	KCNQ2 block -11 | KCNQ2 inh conf -26% | KCNQ1 spec inactive | CHO parental ctr inactive | KCNQ2 inh confirm inactive
O=C(NC(=S)N1CCN(c2ccc(Cl)cc2[N+](=O)[O-])CC1)c1ccco1	none (no result: KCNQ2 pot)
Cc1ccccc1C(=NC(=O)c1ccccc1)c1ccccc1	KCNQ2 block -8.5 | KCNQ2 inh conf -28% | KCNQ1 spec inactive | CHO parental ctr inactive | KCNQ2 inh confirm active
Cn1c2ccccc2c2c(C(=O)NCc3ccco3)cn(C3CCCCC3)c(=O)c21	KCNQ2 block -9.78 | KCNQ2 inh conf -26.0% | KCNQ1 spec inactive | CHO parental ctr inactive | KCNQ2 inh confirm active
Cc1ccc(CN2C(=O)CSc3ccc(C(=O)NC4CC4)cc32)cc1	none (no result: KCNQ2 pot)
Cc1ccc(C)c(N2CCN(C(=O)c3ccc4c(c3)c(C)c(C)n4C)CC2)c1	KCNQ2 block -6.6 | KCNQ2 inh conf inactive | KCNQ1 spec inactive | CHO parental ctr inactive
Cn1nnnc1SCC(=O)N1CCCc2ccccc21	none
C=CCn1c(SCC(=O)NCC)nc2sc3c(c2c1=O)CCC3	none
COc1cccc(NS(=O)(=O)c2c(C)nc3sccn3c2=O)c1	none
COc1cc(/C=C/C(=O)Nc2cc(S(=O)(=O)N3CCOCC3)ccc2N2CCCC2)cc(OC)c1OC	none (no result: KCNQ2 pot)
Cn1c(=O)n(C)c2cc(NC(=O)CCc3ccccc3)c(Br)cc21	none
O=C(NCCC(=O)N(CCc1ccccc1)Cc1ccccc1)c1ccc(Br)cc1	KCNQ2 block -9.2 | KCNQ2 inh conf -18% | KCNQ1 spec inactive | CHO parental ctr inactive | KCNQ2 inh confirm inactive
CCC(=O)NCCNc1ccc([N+](=O)[O-])cn1	none
O=C(NC1CC(=O)N(c2ccccc2)C1)N1CCN(C(=O)c2ccco2)CC1 (configuration not stated)	none
COc1ccc(CCN(C)C(=O)c2cc(-c3ccc(C)cc3)nc3ccccc23)cc1OC	KCNQ2 block -6.7 | KCNQ2 inh conf -45% | KCNQ1 spec -46% | CHO parental ctr -42% | KCNQ2 inh confirm active
CCc1ccc(OCCNC(=O)c2ccccc2SCc2ccccc2)cc1	none (no result: KCNQ2 pot)
CC1(C)CC(=O)C2=C(C1)N(c1cccc(O)c1)C1=C(C2)C(=O)CC(C)(C)C1	none (no result: KCNQ2 pot)
CCOC(=O)c1c(NC(=O)CS(=O)(=O)c2cn(CC)c3ccccc23)sc2c1CCCCC2	KCNQ2 block -7 | KCNQ2 inh conf -25% | KCNQ1 spec inactive | CHO parental ctr inactive | KCNQ2 inh confirm active
CCOC(=O)N1CCc2c(sc3c2c(=O)n(Cc2ccccc2)c(=O)n3Cc2cccc(C)c2)C1	KCNQ2 block -8.6 | KCNQ2 inh conf -44% | KCNQ1 spec -30% | CHO parental ctr -28% | KCNQ2 inh confirm inactive
N#Cc1c(NCCCO)nc(-c2ccco2)c2c1CCCC2	none
C[C@H](NC(=O)NCc1cccs1)C(=O)O	none (no result: KCNQ2 pot)
COc1ccccc1C1=NOC(Cn2c(=O)c3c(ncn3C)n(C)c2=O)C1 (configuration not stated)	none
NC(=O)CC(NC(=O)c1ccc(Br)cc1)c1ccc(N2CCCCCCC2)c([N+](=O)[O-])c1 (configuration not stated)	none (no result: KCNQ2 pot)
Cc1cccc(NCc2nc3ccccc3n2Cc2ccccc2)c1	KCNQ2 block -8.4 | KCNQ2 inh conf inactive | KCNQ1 spec inactive | CHO parental ctr inactive
Cc1cc(C(F)(F)F)nc(SCC(=O)NC2=NC(=O)C(C)S2)n1 (configuration not stated)	none
CC1=C(C(=O)NC(C)c2ccc3c(c2)OCCO3)C2(CCC(C)CC2)OC1=O (configuration not stated)	KCNQ2 block -10 | KCNQ2 inh conf -26% | KCNQ1 spec inactive | CHO parental ctr inactive | KCNQ2 inh confirm active
CSCCC(NC(=O)c1ccccc1Br)C(=O)N1CCCC(C(F)(F)F)C1 (configuration not stated)	KCNQ2 block -9.3 | KCNQ2 inh conf -16% | KCNQ1 spec inactive | CHO parental ctr inactive | KCNQ2 inh confirm active
CN(C)c1oc(-c2ccccc2Cl)nc1P(=O)(c1ccccc1)c1ccccc1	KCNQ2 block -9.5 | KCNQ2 inh conf -39% | KCNQ1 spec -31% | CHO parental ctr -24% | KCNQ2 inh confirm active
COc1ccc(-c2cc(C(=O)NCc3ccccc3)no2)cc1OC	none
CCOc1ccc(NC(=O)C2CCN(S(=O)(=O)c3c(C)n[nH]c3C)CC2)cc1	none
CN1CCN(CCCN2c3ccccc3Sc3ccc(C(F)(F)F)cc32)CC1	KCNQ2 block -8.1 | KCNQ2 inh conf -34% | KCNQ1 spec inactive | CHO parental ctr inactive | KCNQ2 inh confirm inactive
Cc1cccc(NC(=O)C2Cc3ccccc3CN2C(=O)OCc2ccccc2)c1C (configuration not stated)	none (no result: KCNQ2 pot)
CCOC(=O)C1CCN(C(=O)CCCn2c(=O)c3cccn3c3cccnc32)CC1	none
C=CCn1c(Sc2ncc([N+](=O)[O-])s2)n[nH]c1=O	KCNQ2 block -9.8 | KCNQ2 inh conf -40% | KCNQ1 spec inactive | CHO parental ctr inactive | KCNQ2 inh confirm inactive
O=C(CSC1=NC(=O)C(c2ccccc2)C(=O)N1)Nc1cccc(Cl)c1 (configuration not stated)	none (no result: KCNQ2 pot)
CCCOc1cccc(C2/C(=C(/O)c3ccc(F)cc3)C(=O)C(=O)N2CCN(C)C)c1 (configuration not stated)	none (no result: KCNQ2 pot)
CC1CN(C(=O)c2ccc(COc3ccc(C(C)C)cc3)o2)CC(C)O1 (configuration not stated)	none (no result: KCNQ2 pot)
O=C(c1cc(-c2cccnc2)nc2ccc(Cl)cc12)N1CCN(S(=O)(=O)c2cccs2)CC1	none (no result: KCNQ2 pot)
